Compounds with a hit are over-represented: about 3.4% of the library has one in this group of screens.
MITF inh: blocks human microphthalmia-associated transcription factor | AlphaScreen MITF homodimerization, bead proximity signal | inhibition, % at 2.6 µM | 0.91% of 650,000 active; in the data active = inhibition above about 50%
Target sequence (O75030 whole entry, looked up): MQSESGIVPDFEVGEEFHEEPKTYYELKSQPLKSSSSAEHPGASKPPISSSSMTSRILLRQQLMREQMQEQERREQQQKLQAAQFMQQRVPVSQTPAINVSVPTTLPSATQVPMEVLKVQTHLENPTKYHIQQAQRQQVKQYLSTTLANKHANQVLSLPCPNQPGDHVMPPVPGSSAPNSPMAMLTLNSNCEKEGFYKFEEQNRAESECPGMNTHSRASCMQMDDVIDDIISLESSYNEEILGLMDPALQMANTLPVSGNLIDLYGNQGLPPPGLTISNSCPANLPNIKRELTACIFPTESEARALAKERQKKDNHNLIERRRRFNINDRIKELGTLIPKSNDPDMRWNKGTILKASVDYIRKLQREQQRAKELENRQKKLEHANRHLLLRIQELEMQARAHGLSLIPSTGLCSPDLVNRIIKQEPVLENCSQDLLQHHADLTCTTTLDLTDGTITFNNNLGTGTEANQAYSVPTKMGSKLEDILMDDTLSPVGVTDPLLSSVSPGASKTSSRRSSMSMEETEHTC
FBW7 act: human FBW7 E3 ligase activation, primary screen | Q969H0 | AlphaScreen FBW7–phospho-cyclin E peptide binding, activator screen | normalized activity (activation), % at 26.1 µM | 0.13% of 650,000 active; in the data active = normalized activity above about 1.9%;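 note: purified mutant Fbw7 with reduced substrate affinity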
GPR151 ag: human GPR151 activation. 1% of 650,000 active. Q8TDV0. PathHunter beta-arrestin GPR151 cells, luminescence. activation, % at 11.2 µM; in the data active = activation above about 4.9%
TEAD-YAP inh: TEAD-YAP interaction inhibition; HEK-TIYL cells, TEAD-Gal4/YAP UAS-luciferase luminescence; inhibition, % at 9.12 µM; 1.4% of 640,000 active; AID 1259422; in the data active = inhibition above about 32%
MITF inh conf: confirmation of human MITF inhibitors; shares compounds with MITF inh; AlphaScreen MITF homodimerization, biotin/His-MITF beads; inhibition, % at 2.6 µM; 16% of 4,700 active; AID 1259372;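 active = inhibition above a cutoff derived from the DMSO control wells, cut at about 28% in these data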;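 note: inhibitors lower the bead chemiluminescence by keeping MITF from dimerizing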
AS interf DR: AlphaScreen optical interference, dose response counter-screen. AlphaScreen optical interference counterscreen, cell-free. AID 1259373. IC50, µM. 6% of 480 active. shares compounds with MITF inh; call rule not given here
AS interf ctr: AlphaScreen optical interference, counter-screen; shares compounds with MITF inh; LysRS AlphaScreen counterscreen, signal interference, triplicate; inhibition, % at 2.6 µM; 7.6% of 4,700 active;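 active = inhibition above a cutoff derived from the DMSO control wells, cut at about 30% in these data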
Of the large screens only hits and unclear results are named; the others gave an inactive call (follow-up assays come after a bar, where shown).

CC(C)NC(=O)CCCc1nc(-c2ccccc2Cl)no1	MITF inh 68 | MITF inh conf inactive | AS interf ctr inactive
CCCOc1ccc(C(Nc2ccccn2)c2ccc3cccnc3c2O)cc1 (stereo not drawn)	none
CCN1CCN(CCOc2ccccc2-c2ccccc2)CC1	none
Cc1cccc(CN2CCN(CC3CC=CCC3)CC2)c1 (stereo not drawn)	MITF inh 67 | MITF inh conf inactive | AS interf ctr inactive
CC(=O)c1ccc(NC(=O)CC(C)c2ccccc2)cc1 (stereo not drawn)	none
COc1ccc(S(=O)(=O)N2CCN(Cc3ccccc3[N+](=O)[O-])CC2)cc1	MITF inh 51 | MITF inh conf 36 | AS interf ctr inactive
Cc1ccoc1C(=O)NCc1occc1C(=O)O	MITF inh 57 | MITF inh conf inactive | AS interf ctr inactive
O=C(Nc1nc(-c2ccc(F)cc2)cs1)c1cc2cc(Br)cc(Br)c2oc1=O	MITF inh 100 | MITF inh conf inactive | AS interf ctr inactive
N#Cc1c(=O)c2nc(N3CCOCC3)ncc2n2c(=O)c3ccccc3[nH]c12	none
O=C(Cc1ccc(NC2=NC3CS(=O)(=O)CC3S2)cc1)N1CCCCCC1 (stereo not drawn)	none
COc1ccc2cc3c(N)c(C(=O)Nc4nc(C)c(C)s4)sc3nc2c1	none
CCOC(=O)c1c(C)n(C)c2ccc(OCC(O)CN3CCCCC3)cc12 (stereo not drawn)	MITF inh 54 | MITF inh conf inactive | AS interf ctr inactive
CN(C)C(=O)C1C2NC(=S)N(c3ccc(Br)cc3)C1(C)Oc1ccc(Cl)cc12 (stereo not drawn)	MITF inh 68 | MITF inh conf inactive | AS interf ctr inactive
Cc1cc(C(=O)N=c2sc3cc4c(cc3n2C)OCCO4)no1	MITF inh 76 | MITF inh conf inactive | AS interf ctr inactive
Fc1ccccc1Nc1nc(NCc2ccco2)c2ccccc2n1	none
COc1cc(CN2CCN(Cc3ccc(C(F)(F)F)cc3)CC2)cc2c1OCO2	MITF inh 61 | MITF inh conf inactive | AS interf ctr 37
O=C(CSc1nc(-c2cccc([N+](=O)[O-])c2)cs1)NCc1ccc2c(c1)OCO2	none
COC(=O)c1c(NC(=O)C(F)(F)F)sc(Cc2ccccc2)c1C	none
Cc1nn(C)c(C)c1-c1nc(NCCCN2CCCC2=O)c2ncn(-c3ccccc3)c2n1	none
Cc1cc(OCC(=O)Nc2ccc(-c3nc4cc(C(C)C)ccc4o3)cc2)cc(C)c1Cl	none
O=[N+]([O-])c1ccccc1CN1CCC(N2CCc3ccccc3C2)CC1	MITF inh 71.5 | MITF inh conf inactive | AS interf ctr inactive
O=C1CCCc2c1sc1nc3n(c(=O)c21)CCCCC3	none
COc1ccc(CN2CCN(Cc3c[nH]c4ccccc34)CC2)c(OC)c1OC	MITF inh 61.6 | MITF inh conf inactive | AS interf ctr inactive
COc1ccc(CN2CCC(C(=O)N3CCc4ccccc4C3)CC2)c(OC)c1	MITF inh 53 | MITF inh conf inactive | AS interf ctr inactive
CCOc1ccc(S(=O)(=O)Nc2ccc3oc(C)c(C(=O)OC(C)C)c3c2)cc1	none
CC(=O)c1ccc(NC(=S)NNC(=O)CC#N)cc1	MITF inh 92.8 | MITF inh conf inactive | AS interf ctr inactive
CS(=O)(=O)N(CC(=O)Nc1cccc(Cl)c1)c1cccc(Cl)c1	none
COc1ccc(C(=O)CN2CCN(C)CC2)cc1	MITF inh 76.5 | MITF inh conf inactive | AS interf ctr inactive
O=S1(=O)CCC(N2CCN(C/C=C/c3ccccc3)CC2)C1 (stereo not drawn)	none
O=C1NC(=S)S/C1=C\c1ccc2c(c1)OCO2	none
CN(C)CCN(C(=O)OCc1ccccc1)c1cc(-c2cn[nH]c2)ccc1NC(=O)OCc1ccccc1	MITF inh 58 | MITF inh conf 56 | AS interf DR inactive | AS interf ctr inactive
CCCN1CCN(Cc2csc(Nc3ccc(C)cc3)n2)CC1	MITF inh 61 | MITF inh conf inactive | AS interf ctr inactive
O=C(CSc1nnc(NC(=O)c2ccccc2F)s1)NC1CCCC1	none
COC(=O)C1C(=O)C2=C(CC1C)NC(=O)CC2c1cc(OC)c(O)c([N+](=O)[O-])c1 (stereo not drawn)	none
CSc1ccccc1C(=O)Nc1cc(C)on1	none
O=C(Cn1nnnc1CN1CCCCCC1)N1CCC[C@H]1CO	none
COc1ccc(CN2CCN(Cc3ccccc3F)CC2)cc1OC	MITF inh 79 | MITF inh conf inactive | AS interf ctr inactive
CN(C)/C(CBr)=C1/N=C(c2ccccc2)OC1=O	none
O=[N+]([O-])c1ccc(CN2CCC(N3CCN(c4ccccc4F)CC3)CC2)cc1	none
Cc1nn(C(=O)c2cccs2)c(N)c1-c1ccccc1	none
Cc1cccnc1NCc1ccc(O)c2ncccc12	MITF inh 64 | MITF inh conf 52 | AS interf ctr 91
CC(C)CN(CC(C)C)C(=S)NC1CCCCC1	MITF inh 69 | MITF inh conf inactive | AS interf ctr inactive
CCN1CCN(CCOc2cccc(Cl)c2Cl)CC1	MITF inh 71.5 | MITF inh conf inactive | AS interf ctr inactive
CN1C(=O)[C@H]2CN(C(=O)c3ccc(Cl)cc3)CCN2C(=O)[C@@H]1CO	none
O=C(NC1CCN(Cc2ccccc2)CC1)c1ccc2nc(Nc3nccc4ccccc34)sc2c1	none
CN(Cc1ccc(C(=O)NCc2ccccc2Cl)c(=O)[nH]1)Cc1nccn1C	MITF inh 52 | MITF inh conf 38 | AS interf ctr 78
CC(=O)c1cc(C#N)c(SCC(=O)OC(C)C)nc1C	none
COc1cc(OC)c(OC)cc1CN1CCN(Cc2ccncc2)CC1	MITF inh 79.7 | MITF inh conf inactive | AS interf ctr inactive
CC1=NN(c2cccc(C(=O)O)c2)C(=O)/C1=C/c1ccc(C)o1	none
CCOC(=O)c1[nH]c(C)c(C(=O)NCc2ccc(OC)cc2)c1C	none
COc1ccc(C(=O)NCCN2CCOCC2)c(OC)c1	MITF inh 53 | MITF inh conf inactive | AS interf ctr inactive
S=c1[nH]nc(CN2CCSCC2)n1-c1cccc(Cl)c1	MITF inh 62 | MITF inh conf inactive | AS interf ctr inactive
COc1cccc(C(=O)N2CCN(C3CCN(Cc4ccccc4)CC3)CC2)c1	MITF inh 54 | MITF inh conf inactive | AS interf ctr inactive
CN(C)CC(C)(C)CNCC(=O)Nc1ccc(F)c(F)c1F	MITF inh 70 | MITF inh conf inactive | AS interf ctr inactive
Cc1cc(Cl)c(OCCN2CCN(C)CC2)c(Br)c1	MITF inh 55 | MITF inh conf inactive | AS interf ctr inactive
CCCCCCNC(=O)C(=O)Nc1ccc(OCCCC)cc1	none
COc1cccc(CN2CCN(Cc3ccc(OC)c(OC)c3OC)CC2)c1	MITF inh 66 | MITF inh conf inactive | AS interf ctr inactive
Cc1cc(C)n2nc(C(=O)OCCOc3ccc(F)cc3)nc2n1	none

Source: PubChem BioAssay (The Scripps Research Institute Molecular Screening Center)
